# Screening results as filed in PubChem.
# Compounds with a hit are over-represented: about 9.5% of the library has one in this group of screens.
# ALDH1A1 block: blocks purified human ALDH1A1 activity. P00352. Purified ALDH1A1, NADH fluorescence, propionaldehyde substrate. 7.3% of 220,000 active. AID 1030. Potency, µM (doses to about 75.3 µM), most hits filed as inhibitors; active means well fitted inhibition curve with a large enough effect, not every such curve was filed as active; inconclusive means small, poorly fitted or top-dose-only effect, or another doubt; inactive means no such curve, though single readings can be large or run the other way
# NPSR antag: blocks cAMP signaling of the human neuropeptide S receptor; Q6W5P4; CHO-NPSR cells, cAMP TR-FRET, antagonist mode; Potency, µM (series often up to 38.3 µM), most hits filed as inhibitors; 1% of 220,000 active; AID 1461; further: nearly all actives have a fitted effect of over 50% in size
# Tau fluor counter: counter-screen for tau fibril formation inhibitors. AID 1463. Potency, µM (top dose mostly 57.7 µM). tau K18 P301L Alexa594 fluorescence, heparin fibrillization. 0.93% of 280,000 active; further: nearly all actives have a fitted effect of over 55% in size
#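 Human tau K18 P301L (15 uM unlabeled, 0.24 uM Alexa 594-labeled) in 100 mM sodium acetate pH 7 with 20 uM heparin, 6 hr at 37 C. ThT 30 uM added, 1 hr ambient; Alexa 594 FP and total fluorescence read at 555/632 nm.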
# Tau FP inhib: blocks human tau fibril formation measured by polarization; P10636; AID 1468; Potency, µM (titrated, usually from 57.7 µM), actives largely listed as inhibitors; K18 P301L tau heparin fibrillization, Alexa594 FP, 6 h; 0.39% of 280,000 active; further: nearly all actives have a fitted effect of over 55% in size
# Target sequence (P10636 561-689 P618L limits assumed): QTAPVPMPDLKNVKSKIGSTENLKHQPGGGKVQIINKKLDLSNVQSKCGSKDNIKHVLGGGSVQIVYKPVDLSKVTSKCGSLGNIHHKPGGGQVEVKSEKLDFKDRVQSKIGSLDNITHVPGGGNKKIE
#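 Steps: dispense K18 P301L tau (15 uM plus 0.24 uM Alexa 594 tracer, final) in pH 7 sodium acetate; add compound; add heparin (20 uM final); incubate 6 hr, 37 C; add ThT (30 uM final); after 1 hr ambient, read FP.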
# Tau ThT inhib: tau fibrillization inhibition (ThT binding) | P10636 | recombinant tau K18 P301L (four-repeat tau fragment), heparin-induced fibrillization, ThT fluorescence | Potency, µM (top dose mostly 57.4 µM), most hits filed as inhibitors | 2.1% of 270,000 active | AID 1460; further: nearly all actives have a fitted effect of over 55% in size
#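 K18 P301L tau (15 uM + 0.24 uM Alexa 594-tagged), heparin 20 uM, NaOAc pH 7, 6 h 37 C; ThT 30 uM, 1 h RT, ex 450/em 510 nm.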
# HPGD inh: blocks human HPGD enzyme activity | Potency, µM, hits mostly inhibitors | 4.3% of 150,000 active | purified HPGD, NADH fluorescence kinetic, PGE2 substrate | P15428 | AID 894; active means well fitted inhibition curve with a large enough effect, not every such curve was filed as active; inconclusive means small, poorly fitted or top-dose-only effect, or another doubt; inactive means no such curve, though single readings can be large or run the other way
# Target sequence (P15428 whole entry, looked up): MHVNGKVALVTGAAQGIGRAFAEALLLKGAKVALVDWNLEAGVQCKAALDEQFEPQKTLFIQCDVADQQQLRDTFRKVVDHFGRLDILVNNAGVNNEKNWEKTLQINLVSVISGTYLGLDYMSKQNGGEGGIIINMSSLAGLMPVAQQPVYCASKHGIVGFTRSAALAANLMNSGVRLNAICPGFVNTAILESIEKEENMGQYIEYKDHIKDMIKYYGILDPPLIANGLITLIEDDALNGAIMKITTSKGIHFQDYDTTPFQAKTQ
#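 NADH formation kinetics: reaction with 30 uM PGE2 and 1 mM NAD+ (final), 20 nM enzyme, Tris-HCl pH 8 with Tween 20, after 15 min compound preincubation at room temperature. Fluorescence change, last versus first of five reads.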
# A number is an active result; . = inactive; ? = inconclusive; / = not tested or not shown; [ ] = dose if it differs, or a comment. Unless noted, the call rests on the fitted dose curve; in most records, active means well fitted curve in the direction sought with a large enough effect; inconclusive means small, poorly fitted or top-dose-only effect, or another doubt; inactive means no such curve, though single readings can be large; an effect the other way counts as inactive or inconclusive.
SMILES,ALDH1A1 block,NPSR antag,Tau fluor counter,Tau FP inhib,Tau ThT inhib,HPGD inh
Cc1ccccc1NC(=O)C(=O)NCC(c1ccc2c(c1)OCO2)N1CCN(c2ccccc2)CC1 (stereo unspecified),/,/,.,.,.,/
COC(=O)N/N=C/c1c[nH]c2ccccc12,.,.,.,.,.,.
CSc1ccc(-c2nc3cccc(C)n3c2Nc2ccc3c(c2)OCO3)cc1,/,/,?,.,?,/
COc1ccc(N=Nc2c(C)[nH][nH]c2=O)cc1,.,.,.,.,8.9µM,/
CCOC(=O)c1c(-c2ccc(OC)cc2)csc1NC(=O)CNCc1ccco1,?,?,.,.,.,?
CCN(CC)CCCCn1c(-c2ccccc2)nc2c(NCc3ccccc3)nc(C)nc21,?,/,.,.,.,?
COC(=O)c1ccc2c(c1)C(C)(C)C(/C=C/c1ccc(O)cc1)=[N+]2C,?,?,?,?,13µM,.
COc1ccc(/C=C/C(=O)Nc2sc(C)c(C)c2C(=O)O)cc1,/,/,?,.,2.2µM,/
O[C@@H](COc1cccc2ccccc12)CN1CCOCC1,.[13.5 µM],/,/,/,/,.
Cc1cccc(OCc2n[nH]c(=S)n2C2CCCCC2)c1,?,.,.,.,.,10µM
CC1CCCN(C(=O)c2ccc3nc[nH]c3c2)C1 (stereo unspecified),?,.,.,.,.,2µM
CC(C)CCNc1nc(N)c([N+](=O)[O-])c(NCC2CCCO2)n1 (stereo unspecified),11.2µM,.,.,.,.,.
Cc1ccc2c(CN3CCN(CCO)CC3)cc(=O)oc2c1C,.,.,.,.,.,.
COc1cccc(-c2ccc3ncnc(NCc4cnc(C)cn4)c3c2)c1,.,/,/,/,/,/
COc1ccc2c(c1)O[C@@H]1c3ccc(OC)cc3OCC21 (stereo partly specified),.,/,.,.,.,.
COc1cccc(C(=O)Nc2nnc(S(=O)(=O)N3CCCC3)s2)c1,/,/,.,.,.,/
C/C(=N\NC(=O)CSCc1cccc(Br)c1)c1ccc([N+](=O)[O-])cc1,.,.,.,.,.,.
CN1C(=O)NC(c2ccccc2)(C(F)(F)F)S/C1=C(/C#N)c1nnc(N2CCOCC2)n1-c1ccccc1 (stereo unspecified),.,.,.,.,.,.
O=C(CCNS(=O)(=O)c1ccc2c(c1)CCN2C(=O)C1CC1)Nc1ccc(OC(F)(F)F)cc1,/,/,.,.,.,/
COc1ccccc1/C=C\C(=O)OC[C@@H]1CCCN2CCCC[C@H]12,?,/,.,.,.,.
O=C(Oc1ccccc1OC(=O)N1CCOCC1)N1CCOCC1,.,.[7.67 µM],.,.,.,.
O=C(CCNS(=O)(=O)c1cccs1)NCc1ccco1,.,.,.,.,.,.
Cc1ccccc1N1CCN(CCCN2C(=O)CC(=C(c3ccccc3)c3ccccc3)C2=O)CC1,18µM,.,.,.,?,?
Cc1nn(-c2ccccc2)c(Cl)c1/C=N/NC(=O)C1COc2ccccc2O1 (stereo unspecified),2.8µM,.,.,.,?,.
Cn1nnnc1SCC1=C(C(=O)O)N2C(=O)C(NC(=O)C(O)c3ccccc3)C2SC1 (stereo unspecified),?,/,.,?,?,?
SMILES,ALDH1A1 block,NPSR antag,Tau fluor counter,Tau FP inhib,Tau ThT inhib,HPGD inh
N#CC1=C2SCCN2C(=O)C(C#N)C12CCCCC2 (stereo unspecified),0.56µM,.,.,.,.,/
COc1ccc(/C=N/NC(=O)C(Cc2c[nH]c3ccccc23)NC(=O)OCC(C)C)cc1[N+](=O)[O-] (stereo unspecified),12.6µM,.,.,.,.,.
CCCCNS(=O)(=O)c1ccc2nc(SCC(=O)c3ccccc3OC)[nH]c2c1,?,.,?,.,.,28µM
Cc1c(C(=O)OCc2ccccc2)[nH]c2c1C(=O)CC(c1ccco1)C2 (stereo unspecified),8.9µM,?,.,?,?,.
COCCNC(=O)c1cn(C)c2ccccc2c1=O,3.5µM,.,.,.,.,/
Cc1ccc(-n2nnc3c(SCC(=O)NCC4CCCO4)ncnc32)cc1 (stereo unspecified),.,.,.,.,?,1.26µM
O=C(Cn1c(=O)nc(-c2ccccc2)c2ccccc21)NCc1ccccc1Cl,/,/,.,.,.,/
O=C(N/N=C\c1ccc(-c2ccccc2[N+](=O)[O-])o1)C1COc2ccccc2O1 (stereo unspecified),?,.,?,?,13µM,.
Cc1cccc2sc(NC(=O)C3CCN(S(=O)(=O)c4cc([N+](=O)[O-])ccc4Cl)CC3)nc12,7.08µM,.,?,.,?,.
Cc1nc2cc(NC(=O)Nc3ccc(Br)cc3)ccc2o1,.,.,?,?,.,/
Cc1cc(C(=O)COc2ccccc2[N+](=O)[O-])c(C)n1C1CC1,31.6µM,.,.,.,?,/
